In the library only some 2.4% were active in any assay of this set; here they are far more common.
FEN1 inh – qHTS Assay for the Inhibitors of Human Flap endonuclease 1 (FEN1); P39748; Recombinant FEN1 flap cleavage, fluorescence, 15 min; Potency, µM (doses to about 114 µM), inactives show top-dose activity change, negative = inhibition, hits mostly inhibitors; 390,000 tested, 0.35% active; AID 588795, 2011; note: potency is the fitted concentration of half-maximal effect; % is set by controls: 0 for no effect and ±100 for the full control effect; nearly all actives have a fitted effect of over 65% in size
Target sequence (P39748 whole entry, looked up): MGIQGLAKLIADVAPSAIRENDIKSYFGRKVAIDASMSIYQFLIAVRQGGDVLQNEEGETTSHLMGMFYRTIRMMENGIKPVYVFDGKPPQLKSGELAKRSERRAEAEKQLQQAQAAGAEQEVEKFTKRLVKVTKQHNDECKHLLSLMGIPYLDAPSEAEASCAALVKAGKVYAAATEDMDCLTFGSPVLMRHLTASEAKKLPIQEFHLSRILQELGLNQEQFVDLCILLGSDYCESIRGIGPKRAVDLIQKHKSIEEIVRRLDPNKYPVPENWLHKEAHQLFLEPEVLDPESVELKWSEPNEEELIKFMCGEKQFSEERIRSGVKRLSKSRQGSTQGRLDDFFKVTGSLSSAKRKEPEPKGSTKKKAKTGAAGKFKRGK
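Reaction started by adding substrate (50 nM final) to 10 nM enzyme after 15 min room-temperature compound preincubation. Reads at 0 and 15 min, with data normalized and fitted to a four-parameter Hill equation.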
WRN helicase inh – qHTS for Inhibitors of WRN Helicase; Bifunctional 3'-5' exonuclease/ATP-dependent helicase WRN (Homo sapiens), Q14191; WRN helicase unwinding, fluorescent forked duplex, kinetic; Potency, µM (titrated, usually from 114 µM), inactives show at the top dose activity change, negative = inhibition, usual class: inhibitors; 360,000 tested, 0.46% active; AID 651768, 2012; note: potency is the fitted concentration of half-maximal effect; % is set by controls: 0 for no effect and ±100 for the full control effect; nearly all actives have a fitted effect of over 55% in size
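Kinetic fluorescence helicase assay: unwinding of a quenched forked DNA duplex (100 nM final) with 2 mM ATP final raises red fluorescence (525/598 nm). Compounds sat 15 min at room temperature with 20 nM WRN beforehand.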
Pol beta inh – qHTS Assay for Inhibitors of DNA Polymerase Beta; Pol beta primer extension/strand displacement, fluorescence kinetic; Potency, µM (top dose mostly 114 µM), for the others: top-dose activity change, negative = inhibition, hits mostly inhibitors; P06746; 340,000 tested, 1.3% active; note: potency is the fitted concentration of half-maximal effect; % is set by controls: 0 for no effect and ±100 for the full control effect
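Curves were derived by four-parameter Hill fits of normalized qHTS data. The kinetic fluorescent primer-extension read was taken at 0 and 10 min after 50 nM substrate, following a 15 min room-temperature preincubation of 10 nM enzyme with compounds.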
Pol kappa inh-1 – qHTS for Inhibitors of Polymerase Kappa; DNA polymerase kappa (Homo sapiens), Q9UBT6; purified Pol kappa, fluorescent DNA synthesis assay, 10 min; Potency, µM (series often up to 107 µM), without a hit: at the top dose activity, negative = inhibition, actives largely listed as inhibitors; 400,000 tested, 0.53% active; AID 588579, 2011; note: potency is the fitted concentration of half-maximal effect; % is set by controls: 0 for no effect and ±100 for the full control effect
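Kinetic fluorescence screen: compound preincubated 15 min RT with 10 nM enzyme; 50 nM substrate (final) initiates; reads at 0/10 min.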
POLI inh – qHTS for Inhibitors of Polymerase Iota; DNA polymerase iota (Homo sapiens), Q9UNA4; Potency, µM (series often up to 115 µM), inactives show at the top dose activity, negative = inhibition, most hits filed as inhibitors; 390,000 tested, 1% active; Pol iota fluorescent replication assay, 10 min; AID 588590, 2011; note: potency is the fitted concentration of half-maximal effect
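Pol iota at 10 nM preincubated 15 min with compounds at room temperature; reaction started with fluorescent substrate, 50 nM final. Fluorescence read kinetically at 0 and 10 min; buffer-only wells as negative control.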
Pol eta inh-1 – qHTS for Inhibitors of Polymerase Eta. DNA polymerase eta (Homo sapiens), Q9Y253. recombinant Pol eta, fluorescent DNA replication assay. Potency, µM (top dose mostly 114 µM), for the others: at the highest dose activity change, negative = inhibition, most hits filed as inhibitors. 390,000 tested, 1.2% active. AID 588591, 2011; note: potency is the fitted concentration of half-maximal effect; % is set by controls: 0 for no effect and ±100 for the full control effect
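Fluorescent replication assay: 50 nM final substrate added after a 15 min room-temperature compound preincubation with 10 nM enzyme. Signal taken at 0 min and again at 10 min.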
GALK inh confirm – Confirmation Assay for Inhibitors of Human Galactokinase (GALK) | AID 2015, 2009 | shares compounds with Pol eta inh-1 | 150 tested, 70% active | Potency, µM (doses to about 115 µM), for the others: top-dose activity, negative = inhibition, usual class: inhibitors | purified GALK, Kinase-Glo ATP depletion luminescence
Redox cycling – Confirmatory Assay for Inhibitors of Human Galactokinase (GALK): Phenol-HRP redox assay counterscreen. shares compounds with Pol eta inh-1. Potency, µM (highest dose often 115 µM), for the others: top-dose activity change, negative = H2O2 signal, most hits filed as inhibitors. AID 2035, 2009. 150 tested, 40% active. Phenol red-HRP H2O2 redox cycling, absorbance 600 nm
HEK293 tox – Secondary Assay for Inhibitors of Human Galactokinase (GALK): HEK-293 Cell Viability Assay | shares compounds with Pol eta inh-1 | HEK-293 viability, ATP luminescence (CellTiter-Glo), 24/48 h | Potency, µM (highest dose often 46.1 µM), for the others: top-dose activity change, negative = cytotoxicity, actives largely listed as inhibitors | 170 tested, 10% active | AID 2547, 2010; note: potency is the fitted concentration of half-maximal effect; % is set by controls: 0 for no effect and ±100 for the full control effect
Pol kappa inh-2 – qHTS for Inhibitors of Polymerase Kappa: Confirmatory Assay for Cherry-picked Compounds. AID 720501, 2013. shares compounds with Pol eta inh-1. purified Pol-kappa, fluorescent strand-displacement substrate. 920 tested, 76% active. Potency, µM, hits mostly inhibitors; note: potency is the fitted concentration of half-maximal effect
Pol eta inh-2 – qHTS for Inhibitors of Polymerase Eta: Confirmatory Assay for Cherry-picked Compounds; AID 720502, 2013; shares compounds with Pol eta inh-1; Pol eta primer extension, TAMRA/BHQ fluorescence, 10 min; 2,600 tested, 64% active; Potency, µM, usual class: inhibitors; note: potency is the fitted concentration of half-maximal effect
* hit, by the source's call; u = inconclusive; x = no result given; [ ] = another dose, or the depositor's remark. Calls come from the whole dose curve; as a rule, active = well fitted curve in the direction sought with a large enough effect; inconclusive = small, poorly fitted or top-dose-only effect, or another doubt; inactive = no such curve, though single readings can be large; an effect the other way counts as inactive or inconclusive.

SMILES	FEN1 inh	WRN helicase inh	Pol beta inh	Pol kappa inh-1	POLI inh	Pol eta inh-1	Pol eta inh-2	others
CCCCn1cc[n+](C)c1	x	x	x	10%[60.1 µM]	x	x	x
Cc1ccoc1C(=O)NCc1occc1C(=O)O	1%	-30%[57.1 µM]	-27%	u	u	6.3µM*	30*
O=C(C=C1SCCS1)/C=C/c1ccco1	-13%	u	22µM*	u	35µM*	18µM*	u
Cc1cc(O)c(C(c2ccc(F)cc2)N2CCCCC2)c(=O)n1Cc1ccco1 (stereo unspecified)	-14%	x	7%	-3%[60.1 µM]	9%	-18%	x
COc1ccccc1Cc1nc2ccccc2nc1SCC(=O)N1CCN(c2ccccc2)CC1	-1%	x	20%	-5%[60.1 µM]	-19%	5%	x
O=C(O)c1ccc(S(=O)(=O)N[C@@H](Cc2ccc(O)cc2)C(=O)O)cc1	x	x	x	x	x	x	38*	Pol kappa inh-2=11*
C[C@H](NC(=O)[C@@H](Cc1c[nH]c2ccccc12)NC(=O)[C@@H](N)Cc1cnc[nH]1)C(=O)N[C@@H](Cc1c[nH]c2ccccc12)C(=O)N[C@H](Cc1ccccc1)C(=O)N[C@@H](CCCCN)C(N)=O	x	x	x	15%[60.1 µM]	x	x	x
NC(=O)C(CC(=O)O)NC(=O)[C@@H]1CCOc2c(I)cc([N+](=O)[O-])cc2C(=O)N[C@@H](CCC(=O)O)C(=O)N[C@@H](CO)C(=O)N1 (stereo partly specified)	4%	-3%	-10%	u	u	u	x
Cc1cc(C)nc(NS(=O)(=O)c2ccc(-n3cccc3)cc2)n1	-24%	u	32µM*	79µM*	u	10µM*	54*
Cc1cccc(C(=O)NCc2cn3cccc(C)c3n2)c1	-4%	x	-22%	7%	-10%	-7%	x
COc1cc2c(C(=O)N3CCN(c4cc(Cl)ccc4C)CC3)cn(CC(C)C)c(=O)c2cc1OC	-7%	x	14%	0%	u	-2%	x
Cc1nc(-c2ccc(Cl)cc2)oc1COC(C)(C)C(=O)O	x	x	x	0%[19.4 µM]	x	x	x
O=C1C(Cl)=C(N2CCC(C(=O)O)CC2)C(=O)c2ccccc21	-14%	-20%	u	-7%	u	10µM*	x	GALK inh confirm=30µM*;Redox cycling=38µM*;HEK293 tox=-7%
O=C(O)c1ccc2nc(-c3cc4cc(F)ccc4oc3=O)[nH]c2c1	-7%	x	35µM*	5%[60.1 µM]	u	35µM*	60*

Assay outcomes (PubChem)
